Activity calls are given as the source filed them.
How the values were obtained:
[1] = system: Wnt5a (protein binding on small-molecule microarray); experiment: small molecules binding Wnt5a protein – biophysical, small-molecule microarray, 635/667 nm fluorescence, primary screen (AID 1142); conditions: 635 nm fluorescence, higher = more signal;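 further: fluorescence read at 667 nm with signal to noise per printed feature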
[2] = ATP-based viability of Huh7 replicon cells – cell-based, CellTiter-Glo luminescence, basal, 48 h, cytotoxicity control for HCV replication inhibitor project, primary screen (AID 1143); conditions: higher = more signal, called active from +8 up or from −8 down;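 further: Huh7 hepatoma cells carrying a hepatitis C replication reporter with no stimulus; test concentration not given here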
[3] = basal CRE-LacZ reporter activity in PC12 – cell-based, unstimulated, primary screen (AID 1145); conditions: no forskolin, luminescence, 4.5 h, higher = more signal, called active from +8 up or from −8 down
[4] = forskolin-driven CRE-LacZ activity in PC12 – cell-based, CRE-LacZ reporter, forskolin-stimulated, primary screen (AID 1146); conditions: luminescence, 4.5 h, higher = more signal, called active from +8 up or from −8 down;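 further: PC12 cells with 6xCRE LacZ reporter stimulated by forskolin 10 µM; beta-galactosidase reporter signal reflecting CREB driven transcription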
[5] = biological target: Streptavidin (Streptomyces avidinii) (UniProt P22629); experiment: compounds binding control protein streptavidin – biophysical, small-molecule microarray, 635/667 nm fluorescence, artefact control for SMM compound annotation, primary screen (AID 1147); conditions: higher = more signal;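 further: signal reflects streptavidin binding to arrayed compounds as a control protein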
Streptavidin (Streptomyces avidinii), sequence (P22629 whole entry, looked up): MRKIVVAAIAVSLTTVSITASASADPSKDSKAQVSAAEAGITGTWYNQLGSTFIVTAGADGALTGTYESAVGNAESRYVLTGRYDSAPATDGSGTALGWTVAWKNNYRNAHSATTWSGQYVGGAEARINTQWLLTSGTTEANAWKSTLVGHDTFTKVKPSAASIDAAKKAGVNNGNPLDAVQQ

[6] = probe aInhba binding on compound microarray – biochemical, small-molecule microarray, 635/667 nm fluorescence, primary screen (AID 1148); conditions: higher = more signal;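 further: score merges 667nm spot fluorescence with signal-to-noise for antibody binding to printed compounds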
[7] = biological target: Torsin-1A (Homo sapiens) (UniProt O14656); experiment: TOR1A wild-type binding on microarray – cell lysate, small-molecule microarray, lysate, 635/667 nm, primary screen (AID 1149); conditions: COS7 hTOR1A-WT lysate, 635 nm fluorescence, higher = more signal
Torsin-1A (Homo sapiens), sequence (O14656 whole entry, looked up): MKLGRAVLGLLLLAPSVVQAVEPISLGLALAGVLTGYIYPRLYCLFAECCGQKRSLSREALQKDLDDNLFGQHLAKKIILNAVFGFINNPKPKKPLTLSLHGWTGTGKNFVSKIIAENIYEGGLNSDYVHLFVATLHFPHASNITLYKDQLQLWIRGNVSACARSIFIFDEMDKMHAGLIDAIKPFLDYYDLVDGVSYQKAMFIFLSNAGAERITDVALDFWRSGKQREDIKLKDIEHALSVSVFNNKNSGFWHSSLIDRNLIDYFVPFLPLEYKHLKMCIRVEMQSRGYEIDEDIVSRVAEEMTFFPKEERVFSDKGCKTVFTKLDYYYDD

[8] = biological target: Torsin-1A (Homo sapiens) (UniProt O14656); experiment: torsin A mutant lysate binding on microarrays – cell lysate, small-molecule microarray, COS7 lysate, 635/667 nm fluorescence, primary screen (AID 1150); conditions: COS7 hTOR1A mutant lysate, 635 nm fluorescence, higher = more signal;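 further: score pools 667 nm emission and signal to noise measuring lysate protein binding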
[9] = system: Sonic hedgehog protein (Shh); experiment: Sonic hedgehog microarray binding compounds – biochemical, small-molecule microarray, 635/667 nm fluorescence, primary screen (AID 1151); conditions: 635 nm fluorescence, higher = more signal;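 further: Shh protein binding to compounds spotted on small-molecule microarray slides; score combines spot fluorescence intensity with signal-to-noise across triplicate slides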
[10] = optical density shifts of acrAB sulA E. coli – strain DRC41, OD650, 48 h, E. coli filamentation inducer project, primary screen (AID 1152); conditions: higher = more signal, called active from +8 up or from −8 down;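 further: E. coli MC1000 strain DRC41 lacking acrAB efflux pump and sulA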
[11] = probe aLefty1 binding on compound microarray – biochemical, small-molecule microarray, 635/667 nm fluorescence, primary screen (AID 1153); conditions: higher = more signal;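 further: score merges spot fluorescence with signal-to-noise ratio from the scanned slide images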
[12] = plasmodial surface anion channel blockers, osmotic lysis – cell-based, P. falciparum Indochina, OD700, 1 h, primary screen (AID 1154); conditions: P. falciparum Indochina infected RBC osmotic lysis, higher = more signal, called active from +8 up or from −8 down
[13] = plasmodial surface anion channel blockers, osmotic lysis – cell-based, P. falciparum Indochina, OD700, 2 h, primary screen (AID 1155);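 further: lysis reports solute entry through the parasite surface anion channel PSAC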; conditions: P. falciparum Indochina infected erythrocytes, higher = more signal, called active from +8 up or from −8 down
[14] = changes in parasitized red cell lysis, either direction – P. falciparum Indochina, OD700, 3 h, PSAC antagonist project, primary screen (AID 1156); conditions: P. falciparum-infected erythrocytes, osmotic lysis, higher = more signal, called active from +8 up or from −8 down
[15] = plasmodial surface anion channel blockers, osmotic lysis – cell-based, P. falciparum Indochina, OD700, 18 h, primary screen (AID 1157); conditions: P. falciparum Indochina infected erythrocytes, osmotic lysis OD700, 18 h; higher = more signal, called active from +8 up or from −8 down
[16] = S6 kinase pathway phospho-S6 level changes – cell-based, A549, cytoblot, luminescence, serum-stimulated, primary screen (AID 1158); conditions: 5 h, higher = more signal;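 further: serum-stimulated A549 lung adenocarcinoma cells; signal is phosphorylated S6 detected by cytoblot immunostaining with HRP secondary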
[17] = biological target: NADPH oxidase 2 (Homo sapiens) (UniProt P04839); experiment: compounds shifting NOX2 Amplex Red fluorescence – cell-based, HEK293-NOX2, PMA-stimulated, NOX inhibitor project, primary screen (AID 1159); conditions: 45 min, higher = more signal, called active from +8 up or from −8 down; further: test concentration not given here
NADPH oxidase 2 (Homo sapiens), sequence (P04839 whole entry, looked up): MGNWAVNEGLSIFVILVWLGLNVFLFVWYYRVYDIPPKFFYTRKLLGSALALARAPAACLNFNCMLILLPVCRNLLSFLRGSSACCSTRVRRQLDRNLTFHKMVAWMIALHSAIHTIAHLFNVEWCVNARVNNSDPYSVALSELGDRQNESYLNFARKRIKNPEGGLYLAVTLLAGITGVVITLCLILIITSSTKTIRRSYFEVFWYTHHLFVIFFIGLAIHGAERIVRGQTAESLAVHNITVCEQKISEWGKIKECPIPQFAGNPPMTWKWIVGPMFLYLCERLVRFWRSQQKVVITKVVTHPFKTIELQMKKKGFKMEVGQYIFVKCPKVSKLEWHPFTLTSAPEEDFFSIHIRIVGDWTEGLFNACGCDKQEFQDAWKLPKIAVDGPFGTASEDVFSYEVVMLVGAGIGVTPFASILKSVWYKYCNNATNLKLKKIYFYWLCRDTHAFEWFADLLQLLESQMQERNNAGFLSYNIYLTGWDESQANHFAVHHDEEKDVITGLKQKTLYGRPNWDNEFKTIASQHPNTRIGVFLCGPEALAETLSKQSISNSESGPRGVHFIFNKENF

[18] = biological target: NADPH oxidase 4 (Homo sapiens) (UniProt Q9NPH5); experiment: compounds shifting NOX4 Amplex Red fluorescence – cell-based, HEK293-NOX4, tetracycline-induced, NOX inhibitor project, primary screen (AID 1160); conditions: HEK293-NOX4, Amplex Red H2O2 fluorescence, 45 min; higher = more signal, called active from +8 up or from −8 down
NADPH oxidase 4 (Homo sapiens), sequence (Q9NPH5 whole entry, looked up): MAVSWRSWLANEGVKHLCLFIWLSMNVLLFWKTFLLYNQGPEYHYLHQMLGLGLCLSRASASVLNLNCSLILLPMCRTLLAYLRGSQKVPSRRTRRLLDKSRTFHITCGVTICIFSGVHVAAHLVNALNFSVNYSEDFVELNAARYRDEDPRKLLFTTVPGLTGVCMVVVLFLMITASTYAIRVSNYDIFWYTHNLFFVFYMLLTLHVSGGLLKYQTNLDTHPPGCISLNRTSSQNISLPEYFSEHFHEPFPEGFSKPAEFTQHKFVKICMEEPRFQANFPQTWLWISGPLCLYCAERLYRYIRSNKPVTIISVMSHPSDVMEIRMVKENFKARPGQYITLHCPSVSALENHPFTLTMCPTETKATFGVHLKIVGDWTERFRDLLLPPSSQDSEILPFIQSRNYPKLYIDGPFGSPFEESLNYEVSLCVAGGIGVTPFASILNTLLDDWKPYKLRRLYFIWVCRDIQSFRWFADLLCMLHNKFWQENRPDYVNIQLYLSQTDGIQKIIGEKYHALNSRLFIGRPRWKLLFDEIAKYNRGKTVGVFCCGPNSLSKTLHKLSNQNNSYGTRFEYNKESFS

[19] = biological target: NADPH oxidase 5 (Homo sapiens) (UniProt Q96PH1); experiment: compounds shifting NOX5 Amplex Red fluorescence – cell-based, HEK293-NOX5, NOX inhibitor project, primary screen (AID 1161); conditions: HEK293-NOX5, ionomycin, 45 min, higher = more signal
NADPH oxidase 5 (Homo sapiens), sequence (Q96PH1 whole entry, looked up): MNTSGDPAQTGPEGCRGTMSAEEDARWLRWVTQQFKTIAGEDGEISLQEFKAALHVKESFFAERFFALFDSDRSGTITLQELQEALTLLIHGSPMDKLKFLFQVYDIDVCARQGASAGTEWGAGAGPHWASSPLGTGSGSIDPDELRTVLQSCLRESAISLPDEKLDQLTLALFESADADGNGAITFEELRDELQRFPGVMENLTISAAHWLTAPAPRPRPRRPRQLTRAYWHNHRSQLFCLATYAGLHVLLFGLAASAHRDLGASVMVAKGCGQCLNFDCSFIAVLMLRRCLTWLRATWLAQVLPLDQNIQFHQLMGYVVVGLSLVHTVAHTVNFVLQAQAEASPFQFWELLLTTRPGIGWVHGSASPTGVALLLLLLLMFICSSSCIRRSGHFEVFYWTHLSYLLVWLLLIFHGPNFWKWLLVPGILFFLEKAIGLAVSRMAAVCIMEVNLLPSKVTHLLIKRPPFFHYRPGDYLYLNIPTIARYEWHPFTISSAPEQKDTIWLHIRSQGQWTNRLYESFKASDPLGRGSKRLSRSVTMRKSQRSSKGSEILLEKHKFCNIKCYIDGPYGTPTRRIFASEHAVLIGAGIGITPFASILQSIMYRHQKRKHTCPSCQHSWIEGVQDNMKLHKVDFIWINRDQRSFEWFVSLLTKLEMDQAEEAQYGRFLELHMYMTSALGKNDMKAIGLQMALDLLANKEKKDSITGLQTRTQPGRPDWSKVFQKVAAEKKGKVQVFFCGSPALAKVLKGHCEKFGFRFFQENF

[20] = compound effects on lung adenocarcinoma cell viability – A549, calcein-AM fluorescence, 48 h, basal, profiling panel (AID 1162); conditions: higher = more signal; further: test concentration not given here

Compound	composite z-score [1]	z-score [2]	z-score [3]	z-score [4]	composite z-score [5]	composite z-score [6]	composite z-score [7]	composite z-score [8]	composite z-score [9]	z-score [10]	composite z-score [11]	z-score [12]	z-score [13]	z-score [14]	z-score [15]	z-score [16]	z-score [17]	z-score [18]	z-score [19]	z-score [20]
C[N+](C)(C)CCCC[C@@H]1NC(=O)[C@H]2C[C@@H](C(=O)NCCCCCN)[C@@H](c3cccc(OCCO)c3)N2C1=O	0.165	-1.18 (inactive)	0.0124 (inactive)	-1 (inactive)	1.04	0.147	0.918	1.7	-0.197	2.36 (inactive)	0.857	1.76 (inactive)	0.858 (inactive)	-1.26 (inactive)	0.57 (inactive)	-0.0325	1.03 (inactive)	-0.833 (inactive)	2.24	-0.013
COc1ccc([Si](C)(C)[C@H]2[C@H](CC(=O)N3Cc4ccccc4C[C@H]3CO)O[C@@]3(C(=O)N(Cc4cccc(N5C(=O)COc6ccccc65)c4)c4ccccc43)[C@@H]2C)cc1	0.283	-3.87 (inactive)	3.47 (inactive)	-1.86 (inactive)	0.22	-0.0986	0.562	0.212	2	0.578 (inactive)	-0.0035	3.46 (inactive)	1.76 (inactive)	1.69 (inactive)	1.04 (inactive)	0.0515	-1.37 (inactive)	-0.307 (inactive)	-2.34	0.486
C=CC[C@@H](OC(=O)Nc1ccc(SC)cc1)c1ccc(OCCO)cc1	-0.248	-0.89 (inactive)	14.4 (active)	-0.595 (inactive)	-0.761	-0.202	1.76	0.972	0.43	-0.0217 (inactive)	0.197	27.1 (active)	18.6 (active)	0.616 (inactive)	-0.016 (inactive)	-0.506	-2.02 (inactive)	-0.346 (inactive)	-2.26	1.13
COc1ccc([Si](C)(C)[C@H]2[C@H](CC(=O)N(CCO)Cc3ccccc3)O[C@@]3(C(=O)N(Cc4ccc(N5CCOC5=O)cc4)c4ccccc43)[C@@H]2C)cc1	-0.0226	-2.42 (inactive)	1.05 (inactive)	-0.871 (inactive)	0.295	0.0111	0.442	0.0957	1.73	1.22 (inactive)	-0.123	25.1 (active)	14.5 (active)	-0.084 (inactive)	2.17 (inactive)	-0.141	0.815 (inactive)	-0.23 (inactive)	1.34	-0.832
CC(CO)N1C(=O)[C@@H]2C3C(=O)OCCC/C=C\[C@H]3OC23C=CCN(Cc2ccccc2)C(=O)[C@@H]13 (stereo not given in full)	-0.146	-0.182 (inactive)	-0.753 (inactive)	-0.954 (inactive)	-1.03	-0.31	-0.462	-0.276	0.194	2.52 (inactive)	-0.24	0.38 (inactive)	-0.999 (inactive)	-0.513 (inactive)	-0.899 (inactive)	0.467	0.456 (inactive)	-0.322 (inactive)	1.36	1.59
[N-]=[N+]=NCc1ccccc1C[C@@]1(C(=O)O)N=C(c2ccc(OCCCO)cc2)O[C@@H]1c1ccccc1	0.0855	-0.563 (inactive)	-0.137 (inactive)	0.718 (inactive)	0.246	-0.0421	-0.233	0.0019	-0.515	0.706 (inactive)	-0.0654	15.1 (active)	2.07 (inactive)	0.912 (inactive)	0.199 (inactive)	0.218	1.07 (inactive)	1.34 (inactive)	1.48	0.349
NCCCCCCNC(=O)[C@@H]1C[C@@H]2C(=O)N[C@@H](Cc3ccccc3)C(=O)N2[C@@H]1c1ccc(O)cc1	0.0167	-0.136 (inactive)	1.52 (inactive)	-1.12 (inactive)	0.91	0.229	0.104	0.416	0.507	0.717 (inactive)	0.443	3.47 (inactive)	0.374 (inactive)	-6.59 (inactive)	0.276 (inactive)	-0.118	1.18 (inactive)	1.3 (inactive)	0.846	0.987
COCCCN1C(=O)[C@@]2(Cc3ccccc31)c1ccccc1C(=O)N(Cc1ccccc1Cl)[C@H]2c1ccc(CO)cc1	0	-1.33 (inactive)	-0.179 (inactive)	-0.415 (inactive)	-0.733	-0.108	-0.471	0.0439	0.0161	3.46 (inactive)	0.0053	0.399 (inactive)	-0.277 (inactive)	-0.992 (inactive)	-0.85 (inactive)	1.34	-2.48 (inactive)	0.163 (inactive)	1.65	1.54
CCOC(=O)C[C@H]1[C@H](OC(=O)c2cc3ccccc3oc2=O)[C@@H](NC(=O)c2ccccc2)c2cc(OCCCO)ccc2N1C(=O)Cc1ccc(OC)cc1	0.146	-4.64 (inactive)	8.63 (active)	-2.07 (inactive)	0.0709	0.0464	0.151	0.098	0.251	3.12 (inactive)	-0.0051	3.28 (inactive)	-0.825 (inactive)	0.076 (inactive)	-2.29 (inactive)	2.39	-0.224 (inactive)	0.106 (inactive)	0.874	-0.0571
